Experimental data taken from PubChem BioAssay (Tox21).
Records with an inconclusive call do not appear. A call without a number means that no potency is given here. Calls of active or inactive are those of the source. Unless noted, the call rests on the fitted dose curve; in most records, active means well fitted curve in the direction sought with a large enough effect in the repeat runs; inconclusive means weak or mixed curves; inactive means no such curve, though single readings can be large; an effect the other way counts as inactive or inconclusive.

Experiments:
[1] = qHTS assay for small molecule agonists of the p53 signaling pathway (AID 651631; calls by dose curve; further: nearly all actives have a fitted effect of over 15% in size; further: potency means the concentration at half of the fitted maximal effect)
Procedure, shortened: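 p53RE-bla HCT-116 cells; compounds 16 h, 37 °C; LiveBLAzer B/G FRET substrate 2 h RT; fluorescence intensity read-out, qHTS format.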

[2] = qHTS assay for small molecule agonists of the p53 signaling pathway - cell viability (AID 651633; calls by dose curve;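 further: p53RE-bla HCT reporter cells with a stable beta-lactamase p53 reporter; series mostly up to about 83 µM; nearly all actives have a fitted effect of over 30% in size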)
Procedure, shortened: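 p53RE-bla cells were treated with compound for 16 hours at 37 C. Cytotoxicity was then measured as CellTiter-Glo luminescence after 30 min at room temperature.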

[3] = qHTS assay for small molecules that induce genotoxicity in human embryonic kidney cells expressing luciferase-tagged ATAD5 - cell viability (AID 651634; calls by dose curve; further: nearly all actives have a fitted effect of over 25% in size)
Procedure, shortened: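 HEK293T cells expressing luciferase-tagged ATAD5 were exposed to compound or DMSO for 15.5 hr at 37C, 5% CO2. Viability was then read as live-cell protease activity by CellTiter-Fluor fluorescence after 30 min at 37C.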

[4] = qHTS assay for small molecule disruptors of the mitochondrial membrane potential - cell viability (AID 720634; calls by dose curve;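 further: human HepG2 liver cancer cells; series mostly up to about 83 µM; nearly all actives have a fitted effect of over 20% in size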)
Procedure, shortened: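 HepG2 cells seeded overnight at 37 C, then exposed to compound or DMSO for 1 hr at 37 C, 5% CO2. m-MPI dye added, then CellTiter-Glo for 30 min at room temperature; viability read as ATP luminescence.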

[5] = qHTS assay to test for compound auto fluorescence at 590 nm (red) in HepG2 cells (AID 720674)
Procedure, shortened: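 HepG2 cells, 2,000 per well in MEM with 10% FBS, attached overnight at 37 C, then got 23 nL compound or DMSO. After 1 hr at 37 C, 5% CO2, red fluorescence was read at 540/590 nm against Rose Bengal sodium as reference.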

[6] = qHTS assay to test for compound auto fluorescence at 535 nm (green) in HepG2 cells (AID 720675)
[7] = qHTS assay to test for compound auto fluorescence at 460 nm (blue) in HEK293 cells (AID 720678)
Procedure, shortened: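 Auto fluorescence in the blue band was quantified as triamterene equivalency. HEK293 cells were seeded at 2,000/well, dosed after a 4-5 hr attachment, and kept overnight at 37C before the 405/460 nm reading.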

[8] = qHTS assay to test for compound auto fluorescence at 590 nm (red) in HEK293 cells (AID 720679)
Procedure, shortened: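 Autofluorescence equivalency to Rose Bengal sodium, 540/590nm, in HEK293 cells exposed overnight to 23 nL compound per well.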

[9] = qHTS assay to test for compound auto fluorescence at 535 nm (green) in HEK293 cells (AID 720680)
[10] = qHTS assay to test for compound auto fluorescence at 460 nm (blue) in HEK293 cell free culture (AID 720681)
Procedure, shortened: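 Compounds were added to cell-free DMEM with 10% FBS and fluorescence read directly. The blue channel used 405 nm excitation and 460 nm emission, with triamterene as the reference fluorophore.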

[11] = qHTS assay to test for compound auto fluorescence at 590 nm (red) in HEK293 cell free culture (AID 720683)
Procedure, shortened: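 Cell-free wells of DMEM with 10% FBS received compound, and intrinsic fluorescence was read at excitation/emission 540/590 nm. Values expressed as equivalence to Rose Bengal sodium.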

[12] = qHTS assay to test for compound auto fluorescence at 460 nm (blue) in HepG2 cell free culture (AID 720685)
Procedure, shortened: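 Compound (23 nL) or DMSO pinned into cell-free MEM with 10% FBS; blue fluorescence read at 405/460 nm excitation/emission, expressed as auto-fluorescence equivalency to triamterene.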

[13] = qHTS assay to test for compound auto fluorescence at 535 nm (green) in HepG2 cell free culture (AID 720686)
[14] = molecular target: Glucocorticoid receptor (Homo sapiens) (UniProt P04150); experiment: qHTS assay to identify small molecule agonists of the glucocorticoid receptor (GR) signaling pathway (AID 720691; active means well fitted activation curve with a large enough effect in the signal ratio in the repeat runs, not every such curve was filed as active; the % refers to the signal ratio)
Chain of Glucocorticoid receptor (Homo sapiens) (P04150 whole entry, looked up): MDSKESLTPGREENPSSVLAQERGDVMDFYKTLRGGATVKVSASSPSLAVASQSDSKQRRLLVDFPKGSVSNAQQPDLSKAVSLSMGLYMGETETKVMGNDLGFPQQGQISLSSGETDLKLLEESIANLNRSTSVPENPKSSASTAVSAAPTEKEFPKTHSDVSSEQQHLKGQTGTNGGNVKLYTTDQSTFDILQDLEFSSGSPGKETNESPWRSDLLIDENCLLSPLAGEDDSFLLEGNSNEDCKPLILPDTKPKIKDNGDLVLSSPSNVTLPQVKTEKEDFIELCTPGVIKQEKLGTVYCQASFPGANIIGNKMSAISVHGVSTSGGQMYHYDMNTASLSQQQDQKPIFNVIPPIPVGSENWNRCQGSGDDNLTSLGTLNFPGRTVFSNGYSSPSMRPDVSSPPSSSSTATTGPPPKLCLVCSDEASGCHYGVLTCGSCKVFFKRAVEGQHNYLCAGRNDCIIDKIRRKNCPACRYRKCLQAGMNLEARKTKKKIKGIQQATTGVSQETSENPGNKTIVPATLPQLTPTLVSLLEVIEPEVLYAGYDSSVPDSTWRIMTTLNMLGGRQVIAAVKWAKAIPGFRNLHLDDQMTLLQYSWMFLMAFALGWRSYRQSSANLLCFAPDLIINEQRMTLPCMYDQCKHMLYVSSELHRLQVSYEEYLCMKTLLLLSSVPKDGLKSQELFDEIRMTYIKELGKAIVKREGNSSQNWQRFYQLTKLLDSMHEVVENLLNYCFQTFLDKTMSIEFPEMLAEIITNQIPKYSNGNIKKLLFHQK
Procedure, shortened: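 GR-bla HeLa cells (beta-lactamase reporter under glucocorticoid response element) were plated 4 h at 37 C/5% CO2, given compounds in DMSO, and incubated 18 h at 37 C. LiveBLAzer B/G FRET substrate was added for 2 h at room temperature, then fluorescence intensity read.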

[15] = molecular target: Glucocorticoid receptor (Homo sapiens) (UniProt P04150); experiment: qHTS assay to identify small molecule antagonists of the glucocorticoid receptor (GR) signaling pathway (AID 720692; active means well fitted inhibition curve with a large enough effect in the signal ratio in the repeat runs, not every such curve was filed as active; the % refers to the signal ratio)
Procedure, shortened: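 GR-bla HeLa cells (beta-lactamase reporter under glucocorticoid response element) were pre-plated 4 h at 37 C, treated with compounds plus 5 nM dexamethasone (final) for 18 h, then read by LiveBLAzer B/G FRET fluorescence after 2 h.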

[16] = qHTS assay for small molecules that induce genotoxicity in human embryonic kidney cells expressing luciferase-tagged ATAD5 (AID 651632); further: nearly all actives have a fitted effect of over 15% in size
Procedure, shortened: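 HEK293T cells carrying a luciferase reporter tagged to ATAD5 were exposed to compound or DMSO vehicle for 16 hr at 37C, 5% CO2. Amplite was added, and after 30 min at room temperature luciferase activity was read as a marker of ATAD5 induction.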

[17] = qHTS assay to test for compound auto fluorescence at 535 nm (green) in HEK293 cell free culture (AID 720682)
Procedure, shortened: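 Cell-free medium (DMEM, 10% FBS) receives compound or DMSO by pintool. Plate read directly at Ex 485/Em 535 nm. Signal converted to fluorescein equivalency.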

[18] = qHTS assay to test for compound auto fluorescence at 590 nm (red) in HepG2 cell free culture (AID 720684)
Procedure, shortened: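 Compound was pinned into wells holding MEM with 10% FBS and no cells, and red fluorescence was read at Ex/Em 540/590 nm. Signal is expressed as auto fluorescence equivalency relative to Rose Bengal sodium.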

[19] = qHTS assay to test for compound auto fluorescence at 460 nm (blue) in HepG2 cells (AID 720687)
Procedure, shortened: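 HepG2 cells in MEM with 10% FBS, attached overnight at 37 C, were exposed to compound or DMSO for 1 hr at 37 C, 5% CO2. Blue fluorescence was read at 405/460 nm, with triamterene as reference fluorophore.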

[20] = qHTS assay for small molecule disruptors of the mitochondrial membrane potential (AID 720635)
Procedure, shortened: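 HepG2 cells exposed to compound 1 hr at 37C, then Mito-MPS dye 30 min. Ratio read of aggregate (540/590 nm) versus monomer (490/535 nm) fluorescence.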

SMILES | Potency [1] | Potency [2] | Potency [3] | Potency [4] | outcome [5] | outcome [6] | outcome [7] | outcome [8] | outcome [9] | outcome [10] | outcome [11] | outcome [12] | outcome [13] | outcome [14] | Potency [15] | Potency [16] | outcome [17] | outcome [18] | outcome [19] | Potency [20]
O=[N+]([O-])c1ccc(CBr)cc1 | inactive | inactive | inactive | inactive | inactive | inactive | inactive | inactive | inactive | inactive | inactive | inactive | inactive | inactive | inactive | – | – | – | – | –
OC(Cn1cncn1)(c1ccc(F)cc1)c1ccccc1F (centres undefined) | inactive | inactive | – | – | inactive | inactive | inactive | inactive | inactive | – | inactive | inactive | inactive | – | – | inactive | inactive | inactive | inactive | –
ClCCOCOCCCl | inactive | inactive | – | inactive | – | inactive | inactive | inactive | inactive | inactive | inactive | inactive | inactive | – | inactive | inactive | – | inactive | inactive | inactive
O=c1oc2ccccc2c(O)c1C1CCCc2ccccc21 (centres undefined) | inactive | inactive | – | – | – | inactive | inactive | inactive | inactive | inactive | inactive | inactive | inactive | – | inactive | inactive | inactive | inactive | inactive | –
CCN(Cc1ccc(Cl)nc1)/C(=C/[N+](=O)[O-])NC | inactive | inactive | – | – | inactive | inactive | inactive | inactive | inactive | inactive | – | inactive | inactive | – | inactive | inactive | inactive | inactive | inactive | –
CC(C=O)Cc1ccc2c(c1)OCO2 (centres undefined) | inactive | inactive | – | – | inactive | inactive | inactive | inactive | inactive | inactive | – | inactive | inactive | inactive | – | inactive | inactive | inactive | inactive | –
ClC(Cl)C(Cl)Cl | inactive | inactive | – | – | inactive | inactive | inactive | inactive | inactive | inactive | inactive | inactive | inactive | – | – | inactive | inactive | inactive | – | –
CC(Cl)(Cl)[N+](=O)[O-] | inactive | inactive | – | – | inactive | inactive | inactive | inactive | inactive | inactive | inactive | inactive | inactive | inactive | – | inactive | inactive | inactive | inactive | –
CC1CCC(=O)O1 (centres undefined) | inactive | inactive | – | – | inactive | inactive | inactive | inactive | inactive | inactive | – | inactive | inactive | inactive | – | inactive | – | inactive | inactive | inactive
c1cc2c(c(N3CCNCC3)c1)OCCO2 | inactive | inactive | – | inactive | inactive | inactive | inactive | inactive | inactive | inactive | inactive | inactive | inactive | inactive | inactive | inactive | inactive | inactive | – | –
C=CC1CC=CCC1 (centres undefined) | inactive | inactive | – | inactive | inactive | inactive | inactive | inactive | inactive | inactive | inactive | inactive | inactive | inactive | inactive | inactive | inactive | inactive | inactive | –
O=[N+]([O-])c1cccc2cccnc12 | inactive | inactive | – | inactive | – | inactive | inactive | inactive | inactive | inactive | inactive | inactive | inactive | inactive | – | – | inactive | – | inactive | –
CC1=C(C(=O)Nc2ccccc2)S(=O)(=O)CCO1 | 19.3 µM (active) | inactive | – | inactive | inactive | inactive | inactive | inactive | inactive | – | inactive | inactive | inactive | – | – | inactive | inactive | inactive | inactive | –
ClCC(Cl)Cl | inactive | inactive | – | inactive | – | inactive | inactive | inactive | inactive | inactive | – | inactive | inactive | – | – | inactive | inactive | inactive | – | inactive
Cc1nc(N)nc(N)n1 | inactive | inactive | – | inactive | – | inactive | inactive | inactive | inactive | inactive | inactive | inactive | inactive | inactive | – | inactive | inactive | inactive | inactive | –
